Holding throughout (assay): DAPPL (digital affinity profiling via proximity ligation, sequencing); 10 mM Tris-HCl pH 7.5, 50 mM NaCl, 1 mM DTT, 4% glycerol, room temperature, 30 min; GST-TFs on glutathione beads, 16-mer random dsDNA library, 0.1% formaldehyde crosslink after washing; high values mean tight binding
One assay addresses T1, FEV (Homo sapiens, UniProt Q99581 1-238).
T1 sequence: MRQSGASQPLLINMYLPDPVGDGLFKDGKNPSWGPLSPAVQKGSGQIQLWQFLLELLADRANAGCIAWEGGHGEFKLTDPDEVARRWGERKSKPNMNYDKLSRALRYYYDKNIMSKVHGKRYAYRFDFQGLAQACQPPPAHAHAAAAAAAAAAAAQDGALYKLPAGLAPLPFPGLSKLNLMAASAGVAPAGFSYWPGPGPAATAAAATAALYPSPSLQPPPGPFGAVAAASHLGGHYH
The settings on record: protein: recombinant; tags: N-terminal GST; dsDNA, one strand shown. Put shortly:
(§1)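 A tag-only sample was pooled with DNA-barcoded human transcription factors that had been expressed in yeast as GST fusions and captured on glutathione beads. The pools were incubated for 30 min at room temperature with 200 nmole of a random double-stranded 16-mer DNA library in Tris/NaCl/DTT/glycerol buffer, then washed, crosslinked with 0.1% formaldehyde, proximity-ligated (BsaI/T4 ligase, 1 h, 37 °C), PCR-amplified and sequenced on an Illumina NextSeq500. Binding signal is each hexamer's read frequency for a factor divided by its frequency for the tag-only sample.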

For another assay, the target named is ETV5 (Homo sapiens, UniProt P41161 1-510). The settings on record: protein: recombinant; tags: N-terminal GST; dsDNA, one strand shown. Put shortly:
as §1

The target in the next assay is HSF1 (Homo sapiens, UniProt Q00613 1-529). As to conditions: protein: recombinant; tags: N-terminal GST; chain copies: 3; dsDNA, one strand shown. Put shortly:
as §1

For another assay, the target named is T2, SPIC (Homo sapiens, UniProt Q8N5J4 1-248).
T2 sequence: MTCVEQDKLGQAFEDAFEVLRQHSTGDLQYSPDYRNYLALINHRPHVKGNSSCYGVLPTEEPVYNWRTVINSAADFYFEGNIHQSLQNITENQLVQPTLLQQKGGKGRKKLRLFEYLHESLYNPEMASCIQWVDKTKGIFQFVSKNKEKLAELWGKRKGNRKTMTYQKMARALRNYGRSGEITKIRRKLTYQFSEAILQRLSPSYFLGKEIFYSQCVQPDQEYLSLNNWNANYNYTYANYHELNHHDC
As to conditions: protein: recombinant; tags: N-terminal GST; dsDNA, one strand shown. Put shortly:
as §1

In a further assay the target is ELF4 (Homo sapiens, UniProt Q99607 1-663). The settings on record: protein: recombinant; tags: N-terminal GST; dsDNA, one strand shown. Put shortly: as §1
ELF4, sequence (Q99607 whole entry): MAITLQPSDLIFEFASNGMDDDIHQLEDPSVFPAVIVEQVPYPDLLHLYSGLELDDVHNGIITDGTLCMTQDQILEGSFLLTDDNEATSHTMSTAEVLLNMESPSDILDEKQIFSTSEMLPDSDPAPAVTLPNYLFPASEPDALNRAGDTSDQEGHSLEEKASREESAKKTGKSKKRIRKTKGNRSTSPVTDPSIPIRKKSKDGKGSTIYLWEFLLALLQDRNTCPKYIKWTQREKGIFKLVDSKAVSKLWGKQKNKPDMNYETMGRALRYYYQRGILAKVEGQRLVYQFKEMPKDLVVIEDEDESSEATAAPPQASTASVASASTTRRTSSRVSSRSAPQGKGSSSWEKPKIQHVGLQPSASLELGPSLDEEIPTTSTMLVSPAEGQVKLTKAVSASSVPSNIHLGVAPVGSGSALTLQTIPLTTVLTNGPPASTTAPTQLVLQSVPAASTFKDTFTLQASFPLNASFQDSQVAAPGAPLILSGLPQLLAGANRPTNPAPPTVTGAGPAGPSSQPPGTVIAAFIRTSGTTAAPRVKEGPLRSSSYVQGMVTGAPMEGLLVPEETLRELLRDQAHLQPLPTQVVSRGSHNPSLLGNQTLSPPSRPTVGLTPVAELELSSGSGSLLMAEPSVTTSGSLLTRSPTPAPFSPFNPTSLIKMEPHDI
The next assay addresses T3, ELK4 (Homo sapiens, UniProt P28324-2 1-405).
T3 sequence: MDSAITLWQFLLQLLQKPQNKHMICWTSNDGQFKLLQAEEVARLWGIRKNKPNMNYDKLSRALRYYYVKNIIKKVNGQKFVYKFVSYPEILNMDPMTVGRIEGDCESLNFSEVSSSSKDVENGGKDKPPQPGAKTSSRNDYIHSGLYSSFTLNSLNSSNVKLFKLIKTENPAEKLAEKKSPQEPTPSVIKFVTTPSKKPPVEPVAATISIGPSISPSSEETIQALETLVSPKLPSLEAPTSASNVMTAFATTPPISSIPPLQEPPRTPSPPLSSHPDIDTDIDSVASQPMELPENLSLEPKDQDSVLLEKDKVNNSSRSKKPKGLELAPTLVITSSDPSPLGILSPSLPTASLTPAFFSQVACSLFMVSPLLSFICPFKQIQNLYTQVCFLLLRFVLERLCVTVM
As to conditions: protein: recombinant; tags: N-terminal GST; dsDNA, one strand shown. Put shortly:
as §1

In the next assay the target is T4, ETV2 (Homo sapiens, UniProt O00321 1-342).
T4 sequence: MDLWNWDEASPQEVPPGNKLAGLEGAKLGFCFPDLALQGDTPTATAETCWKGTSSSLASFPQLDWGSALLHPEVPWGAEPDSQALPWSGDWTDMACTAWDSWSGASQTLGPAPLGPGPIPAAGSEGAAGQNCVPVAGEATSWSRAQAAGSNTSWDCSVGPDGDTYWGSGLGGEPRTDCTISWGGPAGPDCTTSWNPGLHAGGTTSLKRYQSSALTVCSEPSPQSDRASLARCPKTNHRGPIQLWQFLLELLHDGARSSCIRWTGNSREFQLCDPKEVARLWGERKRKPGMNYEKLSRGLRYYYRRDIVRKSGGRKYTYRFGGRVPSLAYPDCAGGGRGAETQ
As to conditions: protein: recombinant; tags: N-terminal GST; dsDNA, one strand shown. Put shortly: as §1

A further assay concerns the target T5, ELF3 (Homo sapiens, UniProt P78545 1-371).
T5 sequence: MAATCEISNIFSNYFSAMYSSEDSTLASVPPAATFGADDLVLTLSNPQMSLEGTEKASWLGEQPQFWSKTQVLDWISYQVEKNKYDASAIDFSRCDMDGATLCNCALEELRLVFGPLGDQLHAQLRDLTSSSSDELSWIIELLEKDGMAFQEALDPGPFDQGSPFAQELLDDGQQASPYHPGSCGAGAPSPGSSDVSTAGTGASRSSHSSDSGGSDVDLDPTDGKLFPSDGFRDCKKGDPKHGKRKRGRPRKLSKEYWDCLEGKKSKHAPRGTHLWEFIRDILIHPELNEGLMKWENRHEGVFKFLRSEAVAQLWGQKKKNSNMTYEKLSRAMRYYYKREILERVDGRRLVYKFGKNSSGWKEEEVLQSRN
As to conditions: protein: recombinant; tags: N-terminal GST; dsDNA, one strand shown. Put shortly:
as §1

The target of the next assay is CRX (Homo sapiens, UniProt O43186 1-299). The settings on record: protein: recombinant; tags: N-terminal GST; dsDNA, one strand shown. Put shortly: as §1
CRX, sequence (O43186 whole entry): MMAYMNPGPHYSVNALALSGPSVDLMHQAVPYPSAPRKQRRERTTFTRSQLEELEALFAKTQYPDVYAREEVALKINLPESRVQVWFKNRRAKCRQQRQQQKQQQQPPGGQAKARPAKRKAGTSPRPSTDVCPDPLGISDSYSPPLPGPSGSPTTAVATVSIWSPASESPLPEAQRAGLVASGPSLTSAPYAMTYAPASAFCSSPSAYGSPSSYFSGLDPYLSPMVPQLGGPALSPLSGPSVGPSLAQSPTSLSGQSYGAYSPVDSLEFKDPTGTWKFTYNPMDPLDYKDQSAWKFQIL
The next assay addresses ETV1 (Homo sapiens, UniProt P50549 1-477). As to conditions: protein: recombinant; tags: N-terminal GST; dsDNA, one strand shown. Put shortly: as §1
A further assay has as its target T6, ERF (Homo sapiens, UniProt P50548 1-548).
T6 sequence: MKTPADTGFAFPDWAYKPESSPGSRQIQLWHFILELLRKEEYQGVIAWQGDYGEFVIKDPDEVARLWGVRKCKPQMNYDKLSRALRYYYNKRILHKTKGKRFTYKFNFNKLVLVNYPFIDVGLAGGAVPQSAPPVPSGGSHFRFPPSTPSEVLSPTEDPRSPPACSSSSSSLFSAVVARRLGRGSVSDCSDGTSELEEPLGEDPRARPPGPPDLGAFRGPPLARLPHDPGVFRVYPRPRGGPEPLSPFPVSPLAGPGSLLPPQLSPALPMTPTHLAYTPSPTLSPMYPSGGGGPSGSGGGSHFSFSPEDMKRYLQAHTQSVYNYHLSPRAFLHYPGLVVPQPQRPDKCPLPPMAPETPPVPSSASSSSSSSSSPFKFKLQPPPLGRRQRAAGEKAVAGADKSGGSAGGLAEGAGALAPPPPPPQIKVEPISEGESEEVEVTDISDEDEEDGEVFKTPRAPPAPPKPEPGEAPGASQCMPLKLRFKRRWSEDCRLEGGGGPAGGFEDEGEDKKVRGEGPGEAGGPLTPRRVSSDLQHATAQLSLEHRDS
The settings on record: protein: recombinant; tags: N-terminal GST; dsDNA, one strand shown. Put shortly:
as §1

Another assay has as its target T7, ETV3L (Homo sapiens, UniProt Q6ZN32 1-361).
T7 sequence: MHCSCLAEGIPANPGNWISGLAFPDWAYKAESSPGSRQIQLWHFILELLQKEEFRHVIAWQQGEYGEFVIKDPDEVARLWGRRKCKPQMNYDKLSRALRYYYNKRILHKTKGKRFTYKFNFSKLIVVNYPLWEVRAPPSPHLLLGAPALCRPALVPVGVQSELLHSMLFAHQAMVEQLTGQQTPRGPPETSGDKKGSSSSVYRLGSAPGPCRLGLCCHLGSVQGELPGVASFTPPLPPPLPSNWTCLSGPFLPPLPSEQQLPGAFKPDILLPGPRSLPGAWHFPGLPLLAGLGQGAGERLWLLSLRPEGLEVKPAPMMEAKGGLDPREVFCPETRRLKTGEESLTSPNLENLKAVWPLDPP
The settings on record: protein: recombinant; tags: N-terminal GST; dsDNA, one strand shown. Put shortly:
as §1

The next assay concerns the target T8, ETS2 (Homo sapiens, UniProt P15036 1-469).
T8 sequence: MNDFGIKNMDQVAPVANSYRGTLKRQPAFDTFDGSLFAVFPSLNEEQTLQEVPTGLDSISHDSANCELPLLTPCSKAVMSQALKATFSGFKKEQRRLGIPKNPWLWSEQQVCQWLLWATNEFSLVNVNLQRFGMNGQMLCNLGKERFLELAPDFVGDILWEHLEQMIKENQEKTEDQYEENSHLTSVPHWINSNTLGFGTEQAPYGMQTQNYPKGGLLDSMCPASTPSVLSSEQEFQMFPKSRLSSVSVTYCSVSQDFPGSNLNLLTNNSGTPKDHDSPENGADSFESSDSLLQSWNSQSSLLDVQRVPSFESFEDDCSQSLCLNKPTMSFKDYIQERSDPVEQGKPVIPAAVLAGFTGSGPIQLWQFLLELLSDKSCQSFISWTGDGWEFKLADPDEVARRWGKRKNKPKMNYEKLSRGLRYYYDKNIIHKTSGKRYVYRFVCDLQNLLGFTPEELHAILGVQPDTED
As to conditions: protein: recombinant; tags: N-terminal GST; dsDNA, one strand shown. Put shortly: as §1

A further assay concerns the target T9, SPDEF (Homo sapiens, UniProt O95238 1-335).
T9 sequence: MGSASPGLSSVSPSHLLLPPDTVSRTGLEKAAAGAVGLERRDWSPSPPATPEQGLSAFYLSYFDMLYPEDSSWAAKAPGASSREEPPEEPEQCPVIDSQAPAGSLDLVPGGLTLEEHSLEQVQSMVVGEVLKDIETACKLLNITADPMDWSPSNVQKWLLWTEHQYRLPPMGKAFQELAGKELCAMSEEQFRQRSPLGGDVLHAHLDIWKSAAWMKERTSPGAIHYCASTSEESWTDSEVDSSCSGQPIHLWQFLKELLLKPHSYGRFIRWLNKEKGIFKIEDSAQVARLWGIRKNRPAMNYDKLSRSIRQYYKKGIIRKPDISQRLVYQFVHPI
The settings on record: protein: recombinant; tags: N-terminal GST; dsDNA, one strand shown. Put shortly: as §1

In another assay the target is T10, ETV7 (Homo sapiens, UniProt Q9Y603 1-341).
T10 sequence: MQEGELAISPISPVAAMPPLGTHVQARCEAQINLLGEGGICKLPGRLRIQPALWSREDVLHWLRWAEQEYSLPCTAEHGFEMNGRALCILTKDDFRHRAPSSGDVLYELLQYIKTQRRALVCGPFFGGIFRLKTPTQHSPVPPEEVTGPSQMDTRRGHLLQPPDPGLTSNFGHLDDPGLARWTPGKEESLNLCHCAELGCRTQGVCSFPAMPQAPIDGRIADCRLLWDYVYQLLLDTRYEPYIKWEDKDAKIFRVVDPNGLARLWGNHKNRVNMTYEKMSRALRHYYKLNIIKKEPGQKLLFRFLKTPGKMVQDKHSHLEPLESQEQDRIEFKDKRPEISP
The settings on record: protein: recombinant; tags: N-terminal GST; dsDNA, one strand shown. Put shortly:
as §1

The target in the next assay is T11, ELF5 (Homo sapiens, UniProt Q9UKW6-2 1-255).
T11 sequence: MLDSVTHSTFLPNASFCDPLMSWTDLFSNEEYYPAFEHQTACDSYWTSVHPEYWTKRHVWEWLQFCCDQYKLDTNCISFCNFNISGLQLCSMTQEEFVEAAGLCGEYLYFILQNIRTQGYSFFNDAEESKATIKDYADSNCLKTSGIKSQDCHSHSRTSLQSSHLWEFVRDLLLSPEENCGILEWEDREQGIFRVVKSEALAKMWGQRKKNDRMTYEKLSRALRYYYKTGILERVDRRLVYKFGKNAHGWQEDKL
The settings on record: protein: recombinant; tags: N-terminal GST; dsDNA, one strand shown. Put shortly:
as §1

The next assay deals with T12, ETV3 (Homo sapiens, UniProt P41162-2 1-143).
T12 sequence: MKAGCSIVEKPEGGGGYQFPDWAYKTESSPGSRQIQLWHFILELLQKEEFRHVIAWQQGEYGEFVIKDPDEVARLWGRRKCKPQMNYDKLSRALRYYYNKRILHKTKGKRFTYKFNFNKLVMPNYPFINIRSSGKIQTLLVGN
As to conditions: protein: recombinant; tags: N-terminal GST; dsDNA, one strand shown. Put shortly:
as §1

The target of another assay is ETV6 (Homo sapiens, UniProt P41212 1-452). As to conditions: protein: recombinant; tags: N-terminal GST; dsDNA, one strand shown. Put shortly: as §1
ETV6, sequence (P41212 whole entry): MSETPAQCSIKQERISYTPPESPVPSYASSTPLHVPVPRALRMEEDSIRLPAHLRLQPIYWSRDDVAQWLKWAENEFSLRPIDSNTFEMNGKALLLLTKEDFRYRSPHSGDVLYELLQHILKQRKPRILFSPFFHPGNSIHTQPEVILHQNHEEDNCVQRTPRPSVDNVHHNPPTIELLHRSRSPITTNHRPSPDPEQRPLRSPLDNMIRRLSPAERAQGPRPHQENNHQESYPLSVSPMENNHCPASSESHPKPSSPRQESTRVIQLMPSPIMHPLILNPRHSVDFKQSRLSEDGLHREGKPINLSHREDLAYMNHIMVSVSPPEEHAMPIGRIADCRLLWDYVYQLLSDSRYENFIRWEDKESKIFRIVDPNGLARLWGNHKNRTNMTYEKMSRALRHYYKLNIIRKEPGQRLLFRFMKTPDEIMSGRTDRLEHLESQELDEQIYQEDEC

HSF1, sequence (Q00613 whole entry): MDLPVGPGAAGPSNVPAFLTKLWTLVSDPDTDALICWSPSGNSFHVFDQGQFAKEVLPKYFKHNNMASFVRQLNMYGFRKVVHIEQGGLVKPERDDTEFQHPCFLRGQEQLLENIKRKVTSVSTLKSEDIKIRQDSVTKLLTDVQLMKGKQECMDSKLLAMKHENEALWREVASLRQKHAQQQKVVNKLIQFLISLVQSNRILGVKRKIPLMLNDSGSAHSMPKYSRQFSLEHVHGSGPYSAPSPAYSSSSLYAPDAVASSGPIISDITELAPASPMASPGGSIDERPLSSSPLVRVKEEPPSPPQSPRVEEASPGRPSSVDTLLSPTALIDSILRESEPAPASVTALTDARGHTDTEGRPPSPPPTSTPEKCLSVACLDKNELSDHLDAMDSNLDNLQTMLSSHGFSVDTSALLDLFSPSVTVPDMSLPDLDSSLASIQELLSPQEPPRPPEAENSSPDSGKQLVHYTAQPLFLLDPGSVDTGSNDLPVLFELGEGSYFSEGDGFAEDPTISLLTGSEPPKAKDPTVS
ETV5, sequence (P41161 whole entry): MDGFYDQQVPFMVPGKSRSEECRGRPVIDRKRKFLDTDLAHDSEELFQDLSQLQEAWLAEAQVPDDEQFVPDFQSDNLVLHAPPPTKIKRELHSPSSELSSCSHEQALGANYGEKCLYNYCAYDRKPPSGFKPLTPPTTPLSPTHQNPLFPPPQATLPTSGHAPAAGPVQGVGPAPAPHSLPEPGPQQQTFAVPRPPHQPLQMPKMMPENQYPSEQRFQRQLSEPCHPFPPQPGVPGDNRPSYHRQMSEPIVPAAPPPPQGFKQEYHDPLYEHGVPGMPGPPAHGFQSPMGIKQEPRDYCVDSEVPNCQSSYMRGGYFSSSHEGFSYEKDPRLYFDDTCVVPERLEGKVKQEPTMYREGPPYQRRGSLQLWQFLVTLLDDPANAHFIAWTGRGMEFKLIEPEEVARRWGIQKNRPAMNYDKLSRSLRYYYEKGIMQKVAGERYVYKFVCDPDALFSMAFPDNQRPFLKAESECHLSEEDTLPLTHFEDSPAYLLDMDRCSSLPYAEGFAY
ETV1, sequence (P50549 whole entry): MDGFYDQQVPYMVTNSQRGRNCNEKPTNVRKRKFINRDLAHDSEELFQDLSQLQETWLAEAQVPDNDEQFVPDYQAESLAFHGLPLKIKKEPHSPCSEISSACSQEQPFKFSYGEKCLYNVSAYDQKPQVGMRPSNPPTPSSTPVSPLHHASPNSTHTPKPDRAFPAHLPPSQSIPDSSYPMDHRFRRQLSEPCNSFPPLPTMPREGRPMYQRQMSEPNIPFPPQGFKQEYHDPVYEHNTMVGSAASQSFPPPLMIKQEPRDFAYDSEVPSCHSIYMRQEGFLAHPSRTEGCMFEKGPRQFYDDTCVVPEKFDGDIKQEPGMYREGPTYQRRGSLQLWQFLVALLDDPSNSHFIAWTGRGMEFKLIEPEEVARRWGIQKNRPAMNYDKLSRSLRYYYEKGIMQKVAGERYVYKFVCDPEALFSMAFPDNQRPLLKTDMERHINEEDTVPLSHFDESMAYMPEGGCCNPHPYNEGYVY

TCACCT: the binding signal with FEV is 1.17 fold enrichment (6-mer frequency, TF over GST control); in the assay with ETV5, 1.18 fold enrichment (6-mer frequency, TF over GST control); with HSF1, 1.03 fold enrichment (6-mer frequency, TF over GST control); with SPIC it was 1.31 fold enrichment (6-mer frequency, TF over GST control); with ELF4, 1.33 fold enrichment (6-mer frequency, TF over GST control); with ELK4, 1.12 fold enrichment (6-mer frequency, TF over GST control). The binding signal with ETV2 was 1.21 fold enrichment (6-mer frequency, TF over GST control); in the assay with ELF3 it was 1.25 fold enrichment (6-mer frequency, TF over GST control); with CRX, 1.15 fold enrichment (6-mer frequency, TF over GST control); with ETV1, 1.19 fold enrichment (6-mer frequency, TF over GST control); with ERF it was 1.2 fold enrichment (6-mer frequency, TF over GST control); with ETV3L, 1.17 fold enrichment (6-mer frequency, TF over GST control). In addition, the binding signal in the assay with ETS2 was 1.09 fold enrichment (6-mer frequency, TF over GST control); with SPDEF it was 1.22 fold enrichment (6-mer frequency, TF over GST control); in the assay with ETV7, 1.19 fold enrichment (6-mer frequency, TF over GST control); with ELF5, 1.21 fold enrichment (6-mer frequency, TF over GST control); with ETV3, 1.2 fold enrichment (6-mer frequency, TF over GST control); in the assay with ETV6, 1.19 fold enrichment (6-mer frequency, TF over GST control).

These data come from article PMC7862700, “An all-to-all approach to the identification of sequence-specific readers for epigenetic DNA modifications on cytosine”.
